Compound activity: PubChem, Broad Institute
U2OS ROS induce: cancer cell ROS induction; U2OS ROS induction, H2DCF-DA fluorescence; ROS induction (% of piperlongumine), % at 10 µM; 46,000 compounds, 2% hits; AID 624156; in the data active means ROS induction above about 79%, passing the limit was not always enough;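 further: 0% = DMSO vehicle median and 100% = reference compound median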
PD-1 reverse act: reversal of PD-1 mediated T-cell inhibition; primary human CD4 T cells, PD-L1 beads, CellTiter-Glo 96 h; activation, % (no concentration beside the values); 29,000 tested, under 10 active; call rule not given here;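 further: 0% = median vehicle wells and 100% = positive control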
NOMO-1 viab: STK33 inhibitor candidate reducing NOMO-1 cell viability. inhibition, % (concentration not given with the values). AID 2330. 37,000 compounds, 7.5% hits. NOMO-1 AML viability, CellTiter-Glo luminescence, 72 h; in the data active means inhibition above about 80%
Active calls of the source: *; ? = inconclusive; / = no result given. The entries come from a sample that favours hits as a whole.

SMILES | U2OS ROS induce | PD-1 reverse act | NOMO-1 viab
C[C@@H]1CN([C@@H](C)CO)C(=O)c2cc(NC(=O)Nc3ccc(F)cc3)ccc2O[C@H]1CN(C)C(=O)Nc1ccc(C(F)(F)F)cc1 | 30 | -1 | 61
N#Cc1cnc(SCc2cc(=O)n3ccccc3n2)nc1N | -5 | / | /
CC1CN(c2nc3ccccc3nc2SCC(=O)Nc2ccccc2)CC(C)O1 (centres undefined) | 22 | -2 | 88*
CC1C(O)C(N(C)C)CC2COCC21 (centres undefined) | 15 | 1 | 13
C[C@@H]1CN([C@H](C)CO)C(=O)c2cc(NC(=O)Nc3ccc(C(F)(F)F)cc3)ccc2O[C@@H]1CN(C)C(=O)Nc1ccc(C(F)(F)F)cc1 | 13 | / | 94*
CCOC(=O)CN1C(=O)S/C(=C\c2ccccc2OCc2ccccc2F)C1=O | 103* | / | /
C[C@H](CO)N1C[C@H](C)[C@H](CN(C)Cc2ccc(C(=O)Nc3ccccc3N)cc2)Oc2ccc(N(C)C)cc2C1=O | 21 | -2 | 111*
C[C@H]1CN([C@@H](C)CO)C(=O)Cc2cc(NC(=O)CCN3CCOCC3)ccc2O[C@@H]1CN(C)Cc1ccc(Oc2ccccc2)cc1 | 18 | 0 | 5
O=C(COc1ccc(Cl)cc1Cl)Nc1cccc(-c2nnc(-c3ccccc3)o2)c1 | 1 | -7 | 114*
C[C@H]1CN([C@@H](C)CO)C(=O)c2cccc(NC(=O)Nc3ccccc3)c2O[C@@H]1CN(C)Cc1ccc(Oc2ccccc2)cc1 | 26 | / | 60
Cc1ccc2nc(-c3ccncc3)cc(-c3ccccc3)c2c1 | 88* | / | /
Cc1nc(/N=C(\N)NC(=O)c2ccccc2)nc2ccccc12 | 37 | / | /
CCC1c2ccc(C)n2CCN1C(=O)NC12CC3CC(CC(C3)C1)C2 (centres undefined) | 5 | / | /
CCN1CCN(c2nc(-c3ccc(C(C)(C)C)cc3)nc3ccccc23)CC1 | 47 | / | /
COc1ccc(NC(=O)Nc2ccc3c(c2)CC(=O)N([C@H](C)CO)C[C@H](C)[C@H](CN(C)S(=O)(=O)c2ccc(C)cc2)O3)cc1 | 12 | / | 122*
CC1CCc2c(sc3ncnc(NCCc4nc5ccccc5[nH]4)c23)C1 (centres undefined) | / | / | 97*
C[C@@H]1CN([C@H](C)CO)C(=O)Cc2cc(NC(=O)C3CC3)ccc2O[C@@H]1CN(C)Cc1ccc(C(=O)Nc2ccccc2N)cc1 | 4 | -1 | 65
COC(=O)CNC(=O)c1cn(-c2ccccc2)nc1-c1ccccc1 | 3 | 2 | 43
CC(=O)Oc1c(-c2ccccc2)oc2c(CC=C(C)C)c3c(c(OC(C)=O)c2c1=O)C=CC(C)(C)O3 | -9 | / | 24
C[C@H]1CN([C@@H](C)CO)C(=O)c2cc(NC(=O)Nc3ccc(C(F)(F)F)cc3)ccc2O[C@H]1CN(C)C(=O)NC1CCCCC1 | 38 | -3 | 103*
C[C@@H]1CN([C@H](C)CO)C(=O)c2cccc(NS(C)(=O)=O)c2O[C@H]1CN(C)Cc1ccc(-c2ccccc2)cc1 | 2 | 0 | -7
CCn1c(-c2ccccc2Cl)nc2ccccc21 | -14 | / | /
Nc1ccc(-n2cnnn2)cc1 | -13 | / | /
O=c1oc(-c2ccccc2Br)nc2sc3c(c12)CCC3 | 32 | / | /
Cc1ccc(S(=O)(=O)Nc2ccc3c(c2)C(=O)N([C@H](C)CO)C[C@H](C)[C@H](CN(C)Cc2ccc(C(=O)Nc4ccccc4N)cc2)O3)cc1 | -3 | 0 | ?
SMILES | U2OS ROS induce | PD-1 reverse act | NOMO-1 viab
C[C@@H]1CN([C@@H](C)CO)C(=O)c2cccc(NC(=O)C3CCCCC3)c2O[C@@H]1CN(C)Cc1ccc(-c2ccccc2)cc1 | 66 | / | 77
O=C(NCCc1ccccc1)C1CC(=O)N(c2ccc(F)c(Cl)c2)C1 (centres undefined) | -1 | / | /
C=CCNC(=O)[C@H]1[C@@H]2C(=O)O[C@@H](c3ccccc3)[C@@H](c3ccccc3)N2[C@@H](c2ccccc2OCCO)[C@]12C(=O)N(C(=O)OCCOC)c1ccc(C#CC3(O)CCCCCC3)cc12 | 95* | / | /
COc1ccc(CCNC(=O)COc2ccc3c(=O)c(-c4ccccc4)coc3c2)cc1OC | 8 | / | /
C[C@@H]1CN([C@@H](C)CO)C(=O)c2cc(NC(=O)CCC(F)(F)F)ccc2O[C@@H]1CN(C)Cc1ccc(-c2ccccc2)cc1 | 18 | -2 | 64
C[C@@H]1CN([C@@H](C)CO)C(=O)c2cccc(NS(C)(=O)=O)c2O[C@H]1CN(C)Cc1ccc(Oc2ccccc2)cc1 | 10 | -1 | 4
COc1ccc(-c2nnc(SCc3ccc(F)cc3)n2-c2ccccc2)cc1 | 27 | / | /
Cc1ccc(S(=O)(=O)Nc2ccc3c(c2)CC(=O)N([C@@H](C)CO)C[C@@H](C)[C@@H](CN(C)S(=O)(=O)c2ccc(Cl)cc2)O3)cc1 | 15 | -2 | 23
